Laboratory results: PubChem BioAssay (EPA / NIEHS)
Inconclusive results are not listed. Activity calls are given as the source filed them. Rule for the calls, unless noted: active = hit-call score of the fitted dose curve at least 0.9, where 1 is the maximum; inconclusive = response in the unintended direction; inactive = score below 0.9.

Legend:
[1] = TOX21_p53_BLA_p2_viability: Viability Assessment in the Tox21 HCT-116 p53 Agonism Beta-lactamase Assay, Phase 2 (AID 2283591);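 note: compound exposure lasted 16 h at 37 °C; actives lower the ATP signal meaning cytotoxicity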
Summary of the method: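 HCT-116 p53-bla cells (4000/well) rested 5 h at 37C, then received compounds in DMSO (217-fold dilution) for 16 h at 37C, 5% CO2. After the CCF4 read, CellTiter-Glo was added; ATP luminescence was read after 30 min at room temperature.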

[2] = target: Cellular tumor antigen p53 (Homo sapiens) (UniProt P04637); assay: TOX21_p53_BLA_p2_ratio: Tox21 HCT-116 p53 Agonism Beta-lactamase Assay, Ratio, Phase 2 (AID 2283592)
Chain of Cellular tumor antigen p53 (Homo sapiens) (P04637 whole entry, looked up): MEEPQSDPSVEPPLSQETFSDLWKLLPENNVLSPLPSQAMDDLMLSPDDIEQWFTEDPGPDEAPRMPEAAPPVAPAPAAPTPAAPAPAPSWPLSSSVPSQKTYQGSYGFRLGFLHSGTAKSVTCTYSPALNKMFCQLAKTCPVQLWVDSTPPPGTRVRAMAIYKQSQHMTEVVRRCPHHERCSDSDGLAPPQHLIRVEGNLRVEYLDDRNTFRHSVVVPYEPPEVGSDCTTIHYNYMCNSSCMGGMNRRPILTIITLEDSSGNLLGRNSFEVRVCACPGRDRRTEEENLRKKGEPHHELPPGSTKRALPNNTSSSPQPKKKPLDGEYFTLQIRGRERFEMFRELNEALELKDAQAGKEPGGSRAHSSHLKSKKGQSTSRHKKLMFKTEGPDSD
Summary of the method: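 Human colon HCT116 cells with an inducible p53 beta-lactamase reporter are exposed to test chemicals for 16 h at 37C. Reporter induction is read as the 460/530 nm emission ratio after CCF4-AM loading, normalized to DMSO.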

[3] = TOX21_p53_BLA_p4_viability: Viability Assessment in the Tox21 HCT-116 p53 Agonism Beta-lactamase Assay, Phase 4 (AID 2283597);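 note: hits lower the luminescence signal meaning cytotoxicity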
Summary of the method: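 Luminescent ATP readout (CellTiter-Glo, 30 min, room temperature) in the same wells as the p53 bla ratio. HCT116 cells were treated for 16 h at 37C with DMSO-dissolved compounds.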

[4] = target: Cellular tumor antigen p53 (Homo sapiens) (UniProt P04637); assay: TOX21_p53_BLA_p5_ratio: Tox21 HCT-116 p53 Agonism Beta-lactamase Assay, Ratio, Phase 5 (AID 2283599)
Summary of the method: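 HCT-116 cells carrying a p53-inducible beta-lactamase reporter were seeded at 4000 cells/well and dosed after 5 h with compound in DMSO (217-fold dilution). After 16 h at 37C, CCF4-AM substrate was added for 2 h, and the 460/530 nm emission ratio was scored as gain-of-signal versus DMSO.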

[5] = TOX21_p53_BLA_p5_viability: Viability Assessment in the Tox21 HCT-116 p53 Agonism Beta-lactamase Assay, Phase 5 (AID 2283600)
Summary of the method: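 Seeded cells (4000/well) settle 5 h before compound addition. Plates then incubate 16 h at 37C, receive FRET substrate for 2 h, and finally CellTiter-Glo, with luminescence measured after a 30 min room-temperature incubation.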

[6] = target: Cellular tumor antigen p53 (Homo sapiens) (UniProt P04637); assay: TOX21_p53_BLA_p4_ratio: Tox21 HCT-116 p53 Agonism Beta-lactamase Assay, Ratio, Phase 4 (AID 2283601)
Summary of the method: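 HCT116 cells carrying an inducible beta-lactamase reporter were plated at 4000 cells/well, rested 5 h, then exposed to compounds in DMSO (217-fold dilution) for 16 h at 37C. CCF4-AM substrate was loaded 2 h at room temperature; 460/530 nm emission ratio scored gain-of-signal versus DMSO.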

[7] = TOX21_p53_BLA_p3_viability: Viability Assessment in the Tox21 HCT-116 p53 Agonism Beta-lactamase Assay, Phase 3 (AID 2283593);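 note: cells exposed to compound for 16 h before reading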
Summary of the method: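 HCT-116 cells (4000/well) rested 5 h at 37C, then got DMSO compounds by pin tool (217-fold dilution) for 16 h at 37C, 5% CO2. After the bla read, CellTiter-Glo was added and luminescence read at 30 min, room temperature.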

[8] = target: Cellular tumor antigen p53 (Homo sapiens) (UniProt P04637); assay: TOX21_p53_BLA_p3_ratio: Tox21 HCT-116 p53 Agonism Beta-lactamase Assay, Ratio, Phase 3 (AID 2283596)
Summary of the method: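 HCT116 p53-bla cells (4000/well) given compound in DMSO (217-fold dilution) after 5 h, incubated 16 h at 37C. CCF4-AM substrate 2 h at room temperature; 460/530 nm emission ratio, gain fitted against DMSO.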

[9] = ACEA_ER_AUC_viability: ACEA Biosciences xCELLigence Real-Time Cell Analysis on Estrogen Receptor Agonism for Viability (AID 2283782);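 note: continuous compound exposure with impedance area under curve over 80 h; hit means loss of impedance signal meaning reduced cell growth or viability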
Summary of the method: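 T-47D human breast cells in phenol red-free RPMI1640 with 10% charcoal-stripped FBS were dosed with an 8-point 1:4 dilution series from 100 uM top final concentration, in duplicate. Impedance-based growth was followed for 80 h; AUC analysed versus DMSO.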

[10] = CCTE_Harrill_HTTr_Viability_MCF7: CCTE's 6-hour Cell Viability Assessment for the High-Throughput Transcriptomics (HTTr) Platform, in MCF-7 cells cultured in DMEM + 10% fetal bovine serum, Harrill Lab (AID 2284010; active = hit-call score of the fitted dose curve at least 0.9, where 1 is the maximum; inactive = score below 0.9)
Summary of the method: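 Membrane integrity was scored by high-content imaging of propidium iodide dye exclusion after a 6 h exposure across an eight-point dilution series. Data were fitted bidirectionally relative to DMSO as negative control and baseline.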

Measured: AC50

CC(C)(C)NC[C@H](O)c1ccc(O)cc1Cl
inactive: [1] | [2] | [3]

OCC(Br)CBr (centres undefined)
inactive: [1] | [2] | [3] | [4] | [5] | [6]

NCCCNCCCN
inactive: [1] | [2] | [3] | [4] | [5] | [6]

CN1CCN(C(=O)O[C@H]2c3nccnc3C(=O)N2c2ccc(Cl)cn2)CC1
inactive: [1] | [2] | [3] | [5] | [6]

N#CCc1ccccc1
not listed: [2] | [9] | [10]
inactive: all other assays above

O=C(O)/C=C/C(=O)O
inactive: [1] | [2] | [4] | [5] | [6]

CCCN(CC1CC1)c1c([N+](=O)[O-])cc(C(F)(F)F)cc1[N+](=O)[O-]
active: [9] 25.4 µM
not listed: [2] | [6]
inactive: all other assays above

COC1CC(=C(c2cccs2)c2cccs2)C[N+](C)(C)C1 (centres undefined)
inactive: [1] | [2] | [4] | [5]
